From PubChem BioAssay come the findings set out here.

Calls of active or inactive are those of the source.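 Rule for the calls: active = inhibition above 20% together with a positive visual image hit; inconclusive = visual image hit but inhibition not above 20%; inactive = no visual image hit.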

This test can be described thus: inhibitors of TNFa-induced NFkB p65 translocation, primary screen, imaging, HUVEC, MLSMR starter and 10KST1 sets (AID 438).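 For inhibition: signal is the nuclear over cytoplasmic p65 intensity ratio per well.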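 Note: compound added about 3h40 before a 20 min TNFalpha stimulation.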 To be noted: HUVEC TNFa-induced p65 nuclear translocation; cell count: measured here: nuclei count (cytotoxicity indicator), at 2.08 µM; inhibition: at 2 µM, stronger effect = higher value, 0% TNFa-plus-vehicle, 100% no-TNFa wells.
Take `COc1ccc(C2C(C#N)=C(C)NC3=C2C(=O)CC(C)(C)C3)c(OC)c1` (configuration not stated): the cell count worked out at 252 and the inhibition (commonly the relative decrease from the control value, in per cent) was -8% (inactive).
For `CC(C(=O)OCn1nnc2ccccc2c1=O)N1C(=O)c2ccccc2C1=O` (configuration not stated), the inhibition is -15.6% (inactive) and the cell count amounted to 532.
Turning to `CCOCCn1cnc2sc(C(=O)Nc3nc(C)c(C(=O)OCC)s3)c(C)c2c1=O`, the inhibition is -3.7% (inactive) and the cell count worked out at 785.
In the case of `CCC(=NC(C)c1ccccc1)c1c(O)n(C)c(=O)n(C)c1=O` (configuration not stated), the cell count is 287 and the inhibition was 9.3% (inactive).
For `COc1cc(=O)[nH]c(SCc2c(F)c(F)c(F)c(F)c2F)n1`, the inhibition is 2.2% (inactive) and the cell count was 546.
The matching figures for `CCCC(=O)N1CCN(c2ccc(NC(=O)c3ccc(Br)o3)cc2)CC1`: 0.6% (inactive) and 232.
In the case of `COc1ccc(Cc2nn3c(-c4cc(OC)c(OC)c(OC)c4)nnc3s2)cc1`, the cell count came out at 552 and the inhibition was 7.6% (inactive).
On to `CC(C)CCNC(=O)CCNS(=O)(=O)c1ccc(Cl)cc1`, for which the cell count was found to be 538 and the inhibition was -19.2% (inactive).
The matching figures for `CCn1c(C(=O)OC)cc2c1ccn2-c1ccc(F)cc1`: 648 and -2.6% (inactive).
The matching figures for `O=C(CSc1nnc(Cc2ccccc2)n1C1CCCCC1)N1CCOCC1`: 367 and 7.2% (inactive).
The like results for `CC(=O)c1c(C)[nH]c(C(=O)Nc2ccc3c(c2)OCCO3)c1C` were, in that order, 402 and -3.5% (inactive).
With `COCCn1nnnc1C(C(C)C)N(Cc1cccnc1)Cc1ccccc1Cl` (configuration not stated), the inhibition is 2.1% (inactive) and the cell count came out at 526.
The matching figures for `Cc1c(Cc2ccccc2)sc(N)c1C(N)=O`: -13% (inactive) and 335.
The matching figures for `O=C(CN(c1ccc(F)cc1)S(=O)(=O)c1ccc2c(c1)OCCO2)NCC1CCCO1` (configuration not stated): 0.8% (inactive) and 472.
The matching figures for `O=C(Nc1ccccc1)c1cccnc1N1CCOCC1`: -11.1% (inactive) and 590.
For `Cc1c(NC(=O)CN2c3cccc4cccc(c34)S2(=O)=O)c(=O)n(-c2ccccc2)n1C`, the inhibition was -7.1% (inactive) and the cell count was determined as 721.
Turning to `Cc1ccc(S(=O)(=O)NCCC(=O)OCn2nnc3ccccc3c2=O)cc1`, the inhibition was -0.8% (inactive) and the cell count is 603.
Regarding `c1ccc2nc(-c3nc4ccccc4[nH]3)ccc2c1`, the inhibition is 9.8% (inactive) and the cell count worked out at 574.
The matching figures for `COc1ccc(-n2nnc3c(=O)n(C/C=C/c4ccccc4)cnc32)cc1`: -6.7% (inactive) and 585.
The like results for `O=C(Nc1ccccc1C(=O)N1CCCCCC1)c1cccc(S(=O)(=O)N2CCOCC2)c1` were, in that order, -6.5% (inactive) and 492.
On to `CCOC(=O)C1=C(C)N(C)C(C)=C(C(=O)OCC)C1c1cccnc1`, for which the inhibition is -5.2% (inactive) and the cell count is 366.
`O=C(Nc1ccc(Cc2ccncc2)cc1)C1CC1`: the cell count worked out at 447 and the inhibition is 2.9% (inactive).
`CCOC(=O)c1oc2ccccc2c1CSc1nnnn1-c1ccc(OC)cc1`: the inhibition is -7.7% (inactive) and the cell count came out at 381.
The matching figures for `COc1cc(C2c3c(oc4c(C)cc(C)cc4c3=O)C(=O)N2Cc2cccnc2)cc(OC)c1OC` (configuration not stated): 0.3% (inactive) and 632.
For `CC(=O)N1CCc2cc(S(=O)(=O)NCCC3=CCCCC3)ccc21`, the cell count came out at 399 and the inhibition is 3.5% (inactive).
The matching figures for `CC1=C(C(=O)OCCOC(C)C)C(c2cc3c(cc2Br)OCO3)C2=C(CCCC2=O)N1` (configuration not stated): 446 and 0.2% (inactive).
